Potency and affinity values are given separately. Inconclusive results are not listed. Entries that show only a call come without a potency. Calls of active or inactive are those of the source.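 How the source made its calls: active means signal loss with fitted half-maximal concentration at or below twice the top valid tested dose in every test run; inconclusive means runs disagree, flat 30 to 70% signal loss, or poor fit; inactive means all runs flat, opposite direction, or potency beyond limit.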

This experiment in a line: general mammalian cell viability loss – inhibitor set, cherry-pick, set 2, cytotoxicity control for miR-122 modulator project, dose response (AID 720697). The conditions noted are these: HEK293T viability, CellTiter-Glo luminescence, 48 h; series mostly up to 26 µM.
As to `CCC(=O)N1C[C@H]2[C@@H](c3ccccc31)[C@H](CO)N2C(=O)Nc1ccccc1F`, the outcome was inactive. Regarding `CNC(=O)C[C@@H]1CC[C@@H]2[C@@H](COc3ccc(NC(=O)c4cccc(OC)c4)cc3C(=O)N2C)O1`, the call was inactive.

Take `CN1C(=O)c2cc(NC(=O)c3cccs3)ccc2OC[C@@H]2O[C@H](CC(=O)NCC(F)(F)F)CC[C@H]21`: the compound was classed as inactive. `CN1C(=O)c2cc(NC(=O)c3cccc(F)c3)ccc2OC[C@@H]2O[C@H](CC(=O)NC3CCC3)CC[C@@H]21`: the call was inactive. As to `C[C@H](NC(=O)C[C@H]1CC[C@@H]2[C@@H](COc3ccc(NS(=O)(=O)c4ccc(Cl)cc4)cc3C(=O)N2C)O1)c1ccccc1`, the result was inactive.

For `CCN(C[C@@H]1[C@@H](c2ccccc2)[C@H](CO)N1C(C)=O)C(=O)NC(C)C`, the outcome was inactive.

As to `C[C@@H]1CN([C@@H](C)CO)C(=O)c2cccc(NS(C)(=O)=O)c2O[C@H]1CN(C)S(=O)(=O)c1ccc(Cl)cc1`, the call was inactive.

Take `COC(=O)C[C@H]1CC[C@H]2[C@H](COc3ccc(NC(=O)NC(C)C)cc3C(=O)N2C)O1`: the outcome was inactive. As for `Cc1noc(C)c1NC(=O)Nc1ccc2c(c1)C(=O)N(C)[C@@H]1CC[C@H](CC(=O)N[C@H]3CCN(Cc4ccccc4)C3)O[C@H]1CO2`, the call was inactive. Regarding `O=C(CC(F)(F)F)N1C[C@H]2[C@@H](c3ccccc31)[C@H](CO)N2C(=O)Cc1cccnc1`, the compound was called inactive. On to `CN1C(=O)c2cc(NC(=O)Cc3ccccc3)ccc2OC[C@H]2O[C@@H](CC(=O)NCc3ccc(Cl)cc3)CC[C@@H]21`, for which the outcome was inactive. The result for `CNC(=O)C[C@@H]1CC[C@@H]2[C@H](COc3ccc(NC(=O)c4cccc(OC)c4)cc3C(=O)N2C)O1` reads “inactive”.

The record behind these values is PubChem BioAssay AID720697 (Broad Institute, 2013).
